In ChEMBL document CHEMBL4513149, “CO-ADD screening of MMV (CH) - MMV compounds” (2021):
Results with a measured potency or affinity are listed apart.

Tests used:
Klebsiella pneumoniae = conditions: Concentration 20 uM; ASSAY_TEST Inhibition of Bacterial Growth; detection method Absorption (OD600); MEDIA CAMHB; plate type 384well; NBS; CORNING #3640; time 18 hr
Candida albicans = conditions: 20 µM
Cryptococcus neoformans = conditions: Concentration 20 uM; ASSAY_TEST Inhibition of Fungal Growth; detection method Resazurin; Absorption (OD600-OD570); plate type 384well; NBS; CORNING #3640

## Cc1nc2ccccn2c1C(=O)NCc1ccc(Cl)cc1
Klebsiella pneumoniae
  Inhibition: 17.8%
Candida albicans
  Inhibition: 2.86%
Cryptococcus neoformans
  Inhibition: -5.69%

## O=C(c1ccc(NCCO)cc1)C1C[C@H]1c1ccc(Cl)cc1 (stereo not given in full)
Klebsiella pneumoniae
  Inhibition: 5.98%
Candida albicans
  Inhibition: 6.88%
Cryptococcus neoformans
  Inhibition: 2.16%

## O=C(NCc1ccco1)N1CCN(Cc2ccc(Cl)s2)CC1
Klebsiella pneumoniae
  Inhibition: 5.01%
Candida albicans
  Inhibition: 2.08%
Cryptococcus neoformans
  Inhibition: -2.89%

## Cc1ccc2cc(C3NC(=O)c4ccccc4N3)c(Cl)nc2c1 (stereo not given)
Klebsiella pneumoniae
  Inhibition: 19.35%
Candida albicans
  Inhibition: 3.16%
Cryptococcus neoformans
  Inhibition: -7.26%

## C[C@H](C(N)=O)N1CCCC[C@@H]1c1ccc(OCc2cccc(F)c2)cc1
Klebsiella pneumoniae
  Inhibition: 9.46%
Candida albicans
  Inhibition: 2.97%
Cryptococcus neoformans
  Inhibition: -6.98%

## Cc1cccc(NC(=O)c2cc(S(=O)(=O)N(C)c3ccc(F)cc3)ccc2Cl)n1
Klebsiella pneumoniae
  Inhibition: 14.02%
Candida albicans
  Inhibition: 9.46%
Cryptococcus neoformans
  Inhibition: -4.89%

## COc1ccc(Oc2ccc([C@@H](C)N(C)c3ncc4c(N)nc(N)nc4n3)cc2)cc1
Klebsiella pneumoniae
  Inhibition: 18.87%
Candida albicans
  Inhibition: 5.99%
Cryptococcus neoformans
  Inhibition: -6.67%

## CCn1cnc2c(Nc3cc(F)cc(F)c3)nc(C#N)nc21
Klebsiella pneumoniae
  Inhibition: 8.51%
Candida albicans
  Inhibition: 3.4%
Cryptococcus neoformans
  Inhibition: -1.23%

## COc1ccc(Nc2ccccc2NC(=O)c2ccc(O)nc2)cc1
Klebsiella pneumoniae
  Inhibition: -2.41%
Candida albicans
  Inhibition: 1.42%
Cryptococcus neoformans
  Inhibition: -7.76%

## CN1CCCN(C(c2ccccc2)c2ccc(Cl)cc2)CC1 (stereo not given) [HOMOCHLORCYCLIZINE]
Klebsiella pneumoniae
  Inhibition: 10.44%
Candida albicans
  Inhibition: 2.84%
Cryptococcus neoformans
  Inhibition: -6.27%
